# SARS PLpro yeast – inhibitors of SARS-CoV papain-like protease in yeast | hit rate 0.19% among 330,000 | Potency, µM (doses to about 32.9 µM), usual class: activators | AID 485353 | S. cerevisiae expressing SARS-CoV PLpro, growth rescue; calls by dose curve; note: nearly all actives have a fitted effect of over 55% in size
# HCV inh – inhibitors of hepatitis C virus infection; Potency, µM (doses to about 41.8 µM), most hits filed as inhibitors; hit rate 3.4% among 340,000; Huh7.5.1 HCVcc-Cre infection, luciferase reporter, 44 h; active = well fitted inhibition curve with a large enough effect; inconclusive = small, poorly fitted or top-dose-only effect, or another doubt; inactive = no such curve, though single readings can be large or run the other way
#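 A cell-based infection assay in which seeded cells (1,000 per well) receive test compound after 4 h, are inoculated with HCVcc-Cre at approximately 0.5 moi, and are incubated 44 h before luminescence detection.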
# HCMV antiviral – blocks human cytomegalovirus replication; HFF cells, HCMV-luciferase reporter, 72 h; stronger effect = lower value; activity change, negative = inhibition, % at 57.5 µM; hit rate 4.5% among 410,000; AID 1259415; in the data active = activity change below about -60%; inconclusive = no clear call, values can overlap the other calls; inactive = above about -39%
#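 Luciferase read-out from HCMV-luciferase-infected HFFs (MOI 1 PFU/cell) 72 h post infection at 37C; compounds added after 16 h cell attachment; activity normalized between buffer-only basal and Salinomycin (10uM) inhibitor controls.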
# MARV entry inh – inhibitors of Marburg virus binding or cell entry | Marburg virus pseudotyped entry inhibition, cell reporter | Potency, µM (series often up to 37.8 µM), usual class: inhibitors | hit rate 1.8% among 300,000 | AID 540276; calls by dose curve; tested in HEK293 cells
# LASV entry inh – inhibitors of Lassa virus binding or cell entry; hit rate 1.2% among 300,000; Potency, µM (series often up to 37.9 µM), usual class: inhibitors; Lassa virus pseudotype entry inhibition, cell reporter; calls by dose curve; tested in HEK293 cells; note: nearly all actives have a fitted effect of over 50% in size
# FMDV antiviral – foot and mouth disease virus antiviral activity. AID 1159524. hit rate 1.2% among 410,000. Potency, µM (top dose mostly 57.9 µM), hits mostly inhibitors. FMDV antiviral cell-based qHTS; calls by dose curve; tested in HEK293T cells; note: read-out not given here; nearly all actives have a fitted effect of over 45% in size
# A number is an active result; . = inactive; ? = inconclusive; / = not tested or not shown; + = active, no number. The list is not random: actives were taken first. Their share in the collection is about 8%.
SMILES,SARS PLpro yeast,HCV inh,HCMV antiviral,MARV entry inh,LASV entry inh,FMDV antiviral
CC(C(=O)c1ccc(-c2ccccc2)cc1)[n+]1cccc(NC(=O)c2ccccc2)c1 (stereo not given),.,.,-98.9,.,.,.
COC(=O)N(C=Cc1ccc(OC)cc1)CCc1ccc(OC)c(OC)c1,/,/,/,.,/,/
O=C(Cc1ccccc1)c1ccccc1C(=O)N1CCCCC1,.,3.2µM,.,?,.,.
Cc1cc(C(=O)Nc2ccc(N3CCCCC3)cc2)no1,.,.,.,?,11µM,.
CCN(CC)S(=O)(=O)c1cc(NC(=O)CNc2cccc(S(=O)(=O)N3CCOCC3)c2)ccc1C,.,5.6µM,-85,?,?,.
COc1ccc(-c2cn3cccnc3n2)cc1NC(=O)c1ccc(Br)o1,.,11.2µM,.,.,.,.
C=CCNc1oc(-c2cccc3ccccc23)nc1C#N,.,6.31µM,.,.,.,/
O=C(COc1ccc(Cl)cc1)OCc1cc(=O)n2nc(-c3cccs3)sc2n1,/,/,.,/,?,.
CC1CN(C(=O)N2CCC(C(=O)NCc3cccs3)CC2)c2cc(Cl)ccc2O1 (stereo not given),/,/,.,/,.,.
CCOC(=O)C1CCN(c2ncnc3c2c(-c2ccccc2)cn3-c2ccccc2)CC1,.,10µM,.,?,?,.
Cc1ccc(OCc2cc(C(=O)N(C)CCc3ccccn3)no2)cn1,.,.,-63,/,/,.
CC1CCN(S(=O)(=O)c2ccc3c(c2)CCC(=O)N3CC(=O)Nc2cccc(C#N)c2)CC1,.,/,.,/,.,.
CCN(CC)CCN(C(=O)C1=COCCO1)c1nc2cc(C)cc(C)c2s1,.,?,.,11µM,.,?
Cc1oc(-c2cccc(NC(=O)C3CCCN(C)C3)c2)nc1CNC(=O)c1coc2c1C(=O)CCC2 (stereo not given),/,/,/,/,/,.
COCCCNc1ncnc2sc(C(=O)N3CCOCC3)c(C)c12,/,/,/,/,/,.
COC(=O)c1ccc(OCC2c3cc(OC)c(OC)cc3CCN2C(=O)c2ccccc2F)cc1 (stereo not given),/,/,.,/,?,.
CC(=O)Nc1nc(-c2ccc3c(c2)OCO3)cs1,.,.,.,/,/,.
CCC(C)NC(=O)CCSc1nc(-c2ccc(OC)cc2)cc(C(F)(F)F)n1 (stereo not given),/,/,.,.,.,.
COc1ccc(NC(=O)c2c(NCc3cccs3)sc3c2CCCC3)c(OC)c1,/,/,.,/,?,.
O=C(O)/C=C/C(=O)Nc1ccc(NC(=O)c2ccccc2)c(Cl)c1,.,8.9µM,?,?,?,.
COc1ccccc1Nc1cc(C(=O)N2CCc3ccccc3C2)c2ccccc2n1,.,/,/,/,/,/
OCC1CCCN(c2ncnc3scc(-c4ccccc4)c23)C1 (stereo not given),.,.,-63,/,/,.
COC(=O)C=CC(=NNc1ccccc1)c1ccccc1,/,22.4µM,.,?,.,.
COc1cc(NC(=O)c2cc(-c3ccccc3)nc3c2cnn3C(C)C)cc(OC)c1OC,.,?,/,/,/,?
CCOCCCNC(=O)c1ccc2c(c1)NC(=O)C(CS(=O)(=O)Cc1ccc(F)cc1Cl)N2 (stereo not given),/,/,.,/,.,?
SMILES,SARS PLpro yeast,HCV inh,HCMV antiviral,MARV entry inh,LASV entry inh,FMDV antiviral
Cc1ccc(NC(=O)CN2C(=O)C(c3ccccc3)=NC23CCCCC3)cc1C,/,/,.,?,.,.
COc1ccc2nc(Nc3nc(CSc4nc5ccccc5[nH]4)cc(=O)[nH]3)nc(C)c2c1,.,14µM,-98,11µM,?,?
COc1cc(=O)n2c(c1C(=O)N(C)Cc1nonc1C)CCN(C(=O)C1C(C)(C)C1(C)C)CC2,/,/,/,/,/,.
COCCNC(=O)C(c1ccccc1F)N(C(=O)C(=O)NC1CCCC1)C1CCCCC1 (stereo not given),.,?,-80,.,?,.
CCCCc1c(-c2ccccc2)ncn1CCc1ccccc1OC,/,/,-75,/,/,25µM
CN(Cc1cnc2nc(N)nc(N)c2n1)c1ccc(C(=O)N[C@H](CCC(=O)O)C(=O)O)cc1,/,/,/,0.0398µM,/,/
Cc1csc(NC(=O)CSc2nnc(-c3ccoc3C)o2)n1,.,?,.,.,?,.
CCCc1ncc(CN2CCC(C(=O)Nc3cccc(-c4cscn4)c3)CC2)cn1,.,11.2µM,.,/,/,.
COc1ccc(CNC(=O)c2[nH]c(C(F)(F)F)nc2-c2ccccc2)cc1OC,/,/,.,/,/,.
O=C(O)c1ccccc1Nc1ccccc1,/,5.01µM,.,?,.,.
Cc1nc(N2CCN(c3ccccn3)CC2)c2c(C)c(C(=O)Nc3ccc(Br)cc3C)sc2n1,.,.,?,/,/,.
Cc1nnsc1S(=O)c1ccc(Br)cc1 (stereo not given),.,.,-63.1,/,/,.
O=C(Nc1ccccc1N1CCCC1)c1cccc(-c2cc3ccccc3oc2=O)c1,.,?,.,.,.,.
Cc1nc(N2CCCC2)ncc1C(=O)N1CCN(c2ccccc2F)CC1,/,/,.,/,.,.
Cc1nc(N2CCN(C(=O)c3ccco3)CC2)c(C#N)c2c1CCCC2,.,?,.,.,.,.
C=CC(=O)N=c1sc2ccccc2n1-c1ccccc1,.,11µM,.,?,?,?
